This passage reports Potency results from PubChem BioAssay (Tox21).

“And” between values parts separate entries of the source, which are not always exact repeats. Equal entries are not always repeated. Records with an inconclusive call do not appear. Entries that show only a call come without a potency. Some structures have more than one record in an assay (separate samples or runs), and their calls can disagree. The source made the active and inactive calls. Calls follow the shape of the dose curve; as a rule, active = well fitted curve in the direction sought with a large enough effect in the repeat runs; inconclusive = weak or mixed curves; inactive = no such curve, though single readings can be large; an effect the other way counts as inactive or inconclusive.

A short description of the first assay: A CellTox Green Cytotoxicity Assay to monitor cytotoxicity in HepG2 cells - 32 hour (AID 1224883). Also: nearly all actives have a fitted effect of over 50% in size. Also: potency is read from the fitted curve at half-maximal effect. The note with it: CellTox Green fluorescence; series mostly up to 76.8 µM. Put shortly:
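HepG2, 600 cells/well premixed w/ CellTox Green; 5 h settle, 37 C/5% CO2; pintool cpd add (DMSO); 37 C, 40 h; fluorescence read at 0, 8, 16, 24, 32, 40 h.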
As to `CC(C)C(=O)Nc1ccc([N+](=O)[O-])c(C(F)(F)F)c1`, the Potency result is “inactive”.

With `CN(N=O)C(=O)N[C@@H]1[C@@H](O)[C@H](O)[C@@H](CO)O[C@@H]1O`, the Potency result is “inactive”.

In the case of `NS(=O)(=O)O`, the Potency result is “inactive”.

`C=CCc1ccc(O)c(OC)c1`: the Potency result was “inactive”.

On to `C/C=C/C=C/C(=O)O`, for which the Potency result was “inactive”.

With `Cc1ncc([N+](=O)[O-])n1C`, the Potency result was “inactive”.

For the compound `CN(C)CCOC(C)(c1ccccc1)c1ccccn1` (centres undefined), the Potency entry is “inactive”.

`COc1ccc2c(c1)c(CC(=O)O)c(C)n2C(=O)c1ccc(Cl)cc1`: the Potency result is “inactive”.

Consider `CN(C)C(=O)Nc1ccc(Cl)c(Cl)c1`, for which the Potency entry was “inactive”.

For the compound `O=c1[nH]cc(F)c(=O)[nH]1`, the Potency was 45.3 µM (active) and inactive.

Turning to `O=C(O)CC(O)C(=O)O` (centres undefined), the Potency result was “inactive”.

`CC(=O)Nc1c(I)c(NC(C)=O)c(I)c(C(=O)O)c1I`: the Potency entry is “inactive”.

For the compound `Cc1c(C(=O)O)c(O)cc2c1C(=O)c1c(O)c([C@@H]3O[C@H](CO)[C@@H](O)[C@H](O)[C@H]3O)c(O)c(O)c1C2=O`, the Potency entry is “inactive”.

With `CCCCC1(COC(=O)CCC(=O)O)C(=O)N(c2ccccc2)N(c2ccccc2)C1=O`, the Potency entry is “inactive”.

Turning to `Cc1ncc([N+](=O)[O-])n1CCO`, the Potency result is “inactive”.

As for `CCCCOC(=O)c1ccc(O)cc1`, the Potency entry was “inactive”.

For the compound `O=S1(=O)OC(c2ccc(O)cc2)(c2ccc(O)cc2)c2ccccc21`, the Potency result was “inactive”.

Take `NC(=O)c1cccnc1`: the Potency result is “inactive”.

Consider `CC(=O)C(=O)O`, for which the Potency entry was “inactive”.

As for `O=C1NS(=O)(=O)c2ccccc21`, the Potency result is “inactive”.

`F[B-](F)(F)F`: the Potency entry was “inactive”.

Consider `CC(C)c1c(C(=O)Nc2ccccc2)c(-c2ccccc2)c(-c2ccc(F)cc2)n1CC[C@@H](O)C[C@@H](O)CC(=O)O`, for which the Potency was 2.98 µM (active) and 10.2 µM (active) and 6.01 µM (active).

In the case of `Cc1cc(C)nc(NS(=O)(=O)c2ccc(N)cc2)n1`, the Potency result is “inactive”.

`CN(C)CCOC(c1ccccc1)c1ccccc1`: the Potency entry is “inactive”.

With `CCCC[P+](CCCC)(CCCC)CCCC`, the Potency result is “inactive”.

Turning to `C=C(C)C(=O)OCC(C)O` (centres undefined), the Potency entry is “inactive”.

For the compound `Nc1ccc(S(N)(=O)=O)cc1`, the Potency entry is “inactive”.

Consider `CS(=O)(=O)OCCCCOS(C)(=O)=O`, for which the Potency entry is “inactive”.

`CCOC(N)=O`: the Potency entry was “inactive”.

The next assay can be described thus: A CellTox Green Cytotoxicity Assay to monitor cytotoxicity in HEK293 cells - 8 hour (AID 1224884). Also: nearly all actives have a fitted effect of over 35% in size. Also: potency is read from the fitted curve at half-maximal effect. The note with it: CellTox Green fluorescence; series mostly up to 76.8 µM. Put shortly:
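Read-out: fluorescence of a cell-impermeant cyanine dye staining DNA of dead cells, proportional to cytotoxicity. HEK293, 600 cells/well with reagent, compound (23 nL DMSO) added after 5 h; reads at 0, 8, 16, 24, 32, 40 h.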
As for `CC(C)C(=O)Nc1ccc([N+](=O)[O-])c(C(F)(F)F)c1`, the Potency entry is “inactive”.

As for `CN(N=O)C(=O)N[C@@H]1[C@@H](O)[C@H](O)[C@@H](CO)O[C@@H]1O`, the Potency result is “inactive”.

Regarding `NS(=O)(=O)O`, the Potency result is “inactive”.

For the compound `C=CCc1ccc(O)c(OC)c1`, the Potency entry was “inactive”.

On to `C/C=C/C=C/C(=O)O`, for which the Potency result was “inactive”.

In the case of `Cc1ncc([N+](=O)[O-])n1C`, the Potency is 48.3 µM (active) and inactive.

`CN(C)CCOC(C)(c1ccccc1)c1ccccn1` (centres undefined): the Potency result was “inactive”.

With `COc1ccc2c(c1)c(CC(=O)O)c(C)n2C(=O)c1ccc(Cl)cc1`, the Potency entry was “inactive”.

With `CN(C)C(=O)Nc1ccc(Cl)c(Cl)c1`, the Potency result was “inactive”.

Turning to `O=c1[nH]cc(F)c(=O)[nH]1`, the Potency result was “inactive”.

Turning to `O=C(O)CC(O)C(=O)O` (centres undefined), the Potency entry was “inactive”.

On to `CC(=O)Nc1c(I)c(NC(C)=O)c(I)c(C(=O)O)c1I`, for which the Potency result is “inactive”.

For `Cc1c(C(=O)O)c(O)cc2c1C(=O)c1c(O)c([C@@H]3O[C@H](CO)[C@@H](O)[C@H](O)[C@H]3O)c(O)c(O)c1C2=O`, the Potency entry is “inactive”.

Take `CCCCC1(COC(=O)CCC(=O)O)C(=O)N(c2ccccc2)N(c2ccccc2)C1=O`: the Potency entry was “inactive”.

In the case of `Cc1ncc([N+](=O)[O-])n1CCO`, the Potency entry is “inactive”.

Take `CCCCOC(=O)c1ccc(O)cc1`: the Potency result was “inactive”.

For the compound `O=S1(=O)OC(c2ccc(O)cc2)(c2ccc(O)cc2)c2ccccc21`, the Potency entry is “inactive”.

As to `NC(=O)c1cccnc1`, the Potency entry is “inactive”.

As to `CC(=O)C(=O)O`, the Potency entry was “inactive”.

For the compound `O=C1NS(=O)(=O)c2ccccc21`, the Potency entry is “inactive”.

Regarding `F[B-](F)(F)F`, the Potency result was “inactive”.

For `CC(C)c1c(C(=O)Nc2ccccc2)c(-c2ccccc2)c(-c2ccc(F)cc2)n1CC[C@@H](O)C[C@@H](O)CC(=O)O`, the Potency result was “inactive”.

For `Cc1cc(C)nc(NS(=O)(=O)c2ccc(N)cc2)n1`, the Potency result is “inactive”.

Consider `CN(C)CCOC(c1ccccc1)c1ccccc1`, for which the Potency entry is “inactive”.

As for `CCCC[P+](CCCC)(CCCC)CCCC`, the Potency entry is “inactive”.

`C=C(C)C(=O)OCC(C)O` (centres undefined): the Potency result is “inactive”.

Consider `Nc1ccc(S(N)(=O)=O)cc1`, for which the Potency entry is “inactive”.

For `CS(=O)(=O)OCCCCOS(C)(=O)=O`, the Potency entry was “inactive”.

In the case of `CCOC(N)=O`, the Potency entry is “inactive”.

A short description of a further assay: qHTS RealTime-Glo MT Cell Viability Assay in HepG2 cells - 16 hour (AID 1224885). Also: nearly all actives have a fitted effect of over 50% in size. The note with it: RealTime-Glo luminescence; series mostly up to 76.8 µM. Put shortly: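 Cells + NanoLuc/prosubstrate dispensed (600 cells/well) → 5 h at 37 C/5% CO2 → compounds in DMSO transferred → 40 h incubation at 37 C, luminescence read at 0, 8, 16, 24, 32, 40 h.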
Background: In qHTS, concentration-response curves come from the screen itself.
For the compound `NS(=O)(=O)O`, the Potency entry is “inactive”.

`C/C=C/C=C/C(=O)O`: the Potency result was “inactive”.

Regarding `CN(C)CCOC(C)(c1ccccc1)c1ccccn1` (centres undefined), the Potency result was “inactive”.

Consider `O=C(O)CC(O)C(=O)O` (centres undefined), for which the Potency result is “inactive”.

As for `CC(C)c1c(C(=O)Nc2ccccc2)c(-c2ccccc2)c(-c2ccc(F)cc2)n1CC[C@@H](O)C[C@@H](O)CC(=O)O`, the Potency entry was “inactive”.

On to `CCCC[P+](CCCC)(CCCC)CCCC`, for which the Potency result is “inactive”.

For `C=C(C)C(=O)OCC(C)O` (centres undefined), the Potency result was “inactive”.

Another assay in a line: qHTS RealTime-Glo MT Cell Viability Assay in HEK293 cells - 24 hour (AID 1224886). Also: nearly all actives have a fitted effect of over 50% in size. Also: potency is read from the fitted curve at half-maximal effect. Particulars: RealTime-Glo luminescence; series mostly up to 76.8 µM. Put shortly: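 Tox21 10K qHTS, HEK293, 600 cells/well, RealTime-Glo reagent co-dispensed with cells; 5 h preincubation, compound by pintool, 37 C, luminescence at 0–40 h.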
For `CC(C)C(=O)Nc1ccc([N+](=O)[O-])c(C(F)(F)F)c1`, the Potency was 17.9 µM (active) and 21.9 µM (active) and 10.7 µM (active).

Turning to `CN(N=O)C(=O)N[C@@H]1[C@@H](O)[C@H](O)[C@@H](CO)O[C@@H]1O`, the Potency result is “inactive”.

`NS(=O)(=O)O`: the Potency entry was “inactive”.

For `C=CCc1ccc(O)c(OC)c1`, the Potency entry was “inactive”.

Turning to `C/C=C/C=C/C(=O)O`, the Potency entry is “inactive”.

On to `Cc1ncc([N+](=O)[O-])n1C`, for which the Potency entry is “inactive”.

As for `CN(C)CCOC(C)(c1ccccc1)c1ccccn1` (centres undefined), the Potency result is “inactive”.

As for `COc1ccc2c(c1)c(CC(=O)O)c(C)n2C(=O)c1ccc(Cl)cc1`, the Potency result is “inactive”.

`CN(C)C(=O)Nc1ccc(Cl)c(Cl)c1`: the Potency entry was “inactive”.

`O=c1[nH]cc(F)c(=O)[nH]1`: the Potency result was “inactive”.

Consider `O=C(O)CC(O)C(=O)O` (centres undefined), for which the Potency entry is “inactive”.

Turning to `CC(=O)Nc1c(I)c(NC(C)=O)c(I)c(C(=O)O)c1I`, the Potency entry is “inactive”.

Turning to `Cc1c(C(=O)O)c(O)cc2c1C(=O)c1c(O)c([C@@H]3O[C@H](CO)[C@@H](O)[C@H](O)[C@H]3O)c(O)c(O)c1C2=O`, the Potency entry was “inactive”.

For the compound `CCCCC1(COC(=O)CCC(=O)O)C(=O)N(c2ccccc2)N(c2ccccc2)C1=O`, the Potency result was “inactive”.

For the compound `Cc1ncc([N+](=O)[O-])n1CCO`, the Potency entry is “inactive”.

As for `CCCCOC(=O)c1ccc(O)cc1`, the Potency is 22.1 µM (active) and 19.5 µM (active).

With `O=S1(=O)OC(c2ccc(O)cc2)(c2ccc(O)cc2)c2ccccc21`, the Potency result is “inactive”.

In the case of `NC(=O)c1cccnc1`, the Potency entry was “inactive”.

For `CC(=O)C(=O)O`, the Potency result was “inactive”.

Take `O=C1NS(=O)(=O)c2ccccc21`: the Potency result is “inactive”.

In the case of `F[B-](F)(F)F`, the Potency entry is “inactive”.

Take `CC(C)c1c(C(=O)Nc2ccccc2)c(-c2ccccc2)c(-c2ccc(F)cc2)n1CC[C@@H](O)C[C@@H](O)CC(=O)O`: the Potency entry is “inactive”.

Turning to `Cc1cc(C)nc(NS(=O)(=O)c2ccc(N)cc2)n1`, the Potency entry was “inactive”.

Turning to `CN(C)CCOC(c1ccccc1)c1ccccc1`, the Potency entry was “inactive”.

For `CCCC[P+](CCCC)(CCCC)CCCC`, the Potency is 19.4 µM (active) and 4.36 µM (active).

In the case of `C=C(C)C(=O)OCC(C)O` (centres undefined), the Potency entry is “inactive”.

As to `Nc1ccc(S(N)(=O)=O)cc1`, the Potency entry was “inactive”.

With `CS(=O)(=O)OCCCCOS(C)(=O)=O`, the Potency result is “inactive”.

Consider `CCOC(N)=O`, for which the Potency entry was “inactive”.
